ST2 IL33 inh: IL1RL1 inhibition; Q01638; AlphaLISA ST2-Fc/biotin-IL-33 interaction, 1 h; inhibition, % for hits at 17 µM; hit rate 2.3% among 78,000; AID 1259354; in the data active = inhibition above about 30%
Target sequence (Q01638 whole entry, looked up): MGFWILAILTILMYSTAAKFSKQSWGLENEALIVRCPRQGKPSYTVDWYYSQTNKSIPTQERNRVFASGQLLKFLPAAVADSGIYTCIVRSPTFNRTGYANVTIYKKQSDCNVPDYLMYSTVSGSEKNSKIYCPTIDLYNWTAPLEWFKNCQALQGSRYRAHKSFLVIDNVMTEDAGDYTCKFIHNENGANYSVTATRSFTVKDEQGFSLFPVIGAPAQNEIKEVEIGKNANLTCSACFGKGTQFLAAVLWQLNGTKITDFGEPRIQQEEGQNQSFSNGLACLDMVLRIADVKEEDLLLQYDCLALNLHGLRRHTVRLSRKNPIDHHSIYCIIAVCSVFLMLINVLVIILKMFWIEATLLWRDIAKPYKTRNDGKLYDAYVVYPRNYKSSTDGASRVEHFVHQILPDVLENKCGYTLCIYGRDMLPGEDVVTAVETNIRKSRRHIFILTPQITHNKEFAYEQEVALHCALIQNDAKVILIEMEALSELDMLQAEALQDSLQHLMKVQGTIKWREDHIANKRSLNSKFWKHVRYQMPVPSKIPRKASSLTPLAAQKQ
Numbers without * were called inactive; i = inactive; ! = not active in a repeat. This is one part of a sample in which hits are shown more often than they occur.

SMILES	ST2 IL33 inh
CCOc1ccc(/C=C2\N=C(c3ccccc3Cl)OC2=O)cc1	i
O=C(NCCCN1CCCCCC1)c1cc2cc3ccc(Cl)cc3nc2o1	44%*!
O=C(CCC1CCCCC1)N(c1ccc(F)cc1)C1C=CS(=O)(=O)C1 (stereo not given)	i
CC(=O)NC(=O)c1cc2cc(Br)ccc2oc1=Nc1cccc(C#N)c1	33%*
Cc1nc(SCC(=O)Nc2ccc(F)cc2)c2c(=O)n(C)c(=O)n(C)c2n1	i
CCN(CC)c1ccc(NC(=O)c2ccccc2Br)c(C)c1	i
COc1ccc2oc(=Nc3ccc(C#N)cc3)c(C(=O)Nc3ccccc3)cc2c1	i
O=C(Cc1c(C(=O)O)[nH]c2ccccc12)NCC1(c2ccccc2)CCCC1	i
COc1ccc(NC(=O)N2CCN(C)CC2)cc1	i
COc1ccccc1-c1cccc(C(=O)N(C)Cc2snnc2C)c1	i
c1ccc(CN2CC[C@H](c3nnc(-c4ccccc4)o3)C2)cc1	i
CCOc1ccc(/C=c2\sc3n(c2=O)CN(c2cccc(C(C)=O)c2)CN=3)cc1	31%*
COCCCNC(=O)CN1C(=O)/C(=C\c2ccc(C(F)(F)F)cc2)Sc2ccccc21	i
CCOC(=O)Cn1c(=O)n(-c2ccc(F)cc2)c2nc(-c3cccc(OC)c3)nc(C(N)=O)c21	i
O=C1CC(N2CCN(c3ccc(F)cc3)CC2)C(=O)N1c1cccc(Cl)c1 (stereo not given)	i
O=C(Nc1nncs1)c1ccc(Oc2ccccc2)cc1	i
O=C(Nc1ccc(Cl)c(Cl)c1)c1cnc2n(c1=O)CCS2	32%*
CC(C)c1[nH]nc2c1C1(CCN(Cc3ccccc3)CC1)C(C#N)=C(N)O2	31%*
COC(=O)[C@@H]1Cc2ncn(Cc3ccc(OC)cc3)c2CN1Cc1cccc(C#N)c1	41%*
COc1ccc2nc(N=C(N)N)nc(C)c2c1	i
COc1cc(/C=C2\C(=O)N(c3cccc(Cl)c3)N=C2C)cc(OC)c1OC	i
Cn1cc(/C=C2\C(=O)NN(c3ccccc3)C2=O)c2ccccc21	i
CC1CC(=O)N(CC(=O)NCc2ccco2)c2ccccc2S1 (stereo not given)	i
Cc1ccc(-c2nsc(SCC(=O)Nc3ccc4c(c3)OCCO4)n2)cc1	i
COc1ccc(-c2c3c(=O)n(C)c(=O)n(C)c3cn2Cc2ccccc2)cc1	i
SMILES	ST2 IL33 inh
O=C(C1CC1)N1CCc2cc(Br)cc(S(=O)(=O)NCc3cccnc3)c21	i
O=C(Nc1nccs1)c1ccc2snnc2c1	i
CCNC(=O)N[C@H]1C[C@@H](c2nc(-c3ccccc3)no2)N(C)C1	i
C=CCCCCCCCCCCCC(CC(O)CO)OC(C)=O (stereo not given)	i
O=[N+]([O-])c1cccc(C=Nc2nnc(-c3ccccc3)s2)c1	i
N#Cc1c2c(c(NCCCO)n3c1nc1ccccc13)CCC2	31%*
CCOC(=O)Nc1ccc(C(C)CC)cc1 (stereo not given)	i
CC(=O)N1CCC[C@H]1C(=O)N1CCC(n2nccc2NC(=O)Nc2ccccc2C)CC1	i
Cc1cc(OCC(O)CNC(C)(C)C)ccc1C(C)C (stereo not given)	i
CN1C[C@@H](NC(=O)NCc2ccccc2)C[C@H]1c1nc(-c2ccc3c(c2)OCO3)no1	i
COc1ccc(C2CC(=O)C=C(Nc3ccccc3)C2)cc1 (stereo not given)	i
Cc1cc(C)n2nc(C(=O)N3CCC4(CN(C)C(=O)O4)C3)cc2n1 (stereo not given)	i
COC(=O)c1sc(NC(=O)c2cc(Cl)ccc2OC)c(C#N)c1C	i
CCC(C)CC(C)/C=C/CCC(O)C(Cc1ccc(O)cc1)NC (stereo not given)	i
CCN(CCCNC(=O)c1cc2cc3ccc(OC)cc3nc2s1)c1ccccc1	31%*
O=C(O)c1c(NC(=O)c2cccc3ccccc23)sc2c1CCCC2	i
CCN(c1ccc(C)c(C)c1)S(=O)(=O)c1ccc2c(c1)CCC(=O)N2	i
O=C(O)c1ccc(CN2CC[C@H](c3nnc(-c4ccccc4)o3)C2)cc1	i
CCCNS(=O)(=O)c1ccc(OC)c(OC)c1	i
COc1ccc(S(=O)(=O)N2CCN(C(=O)c3cccc([N+](=O)[O-])c3)CC2)cc1	i
COc1ccc2nc(NC(=O)c3cn(C)c(=O)c4c3c3ccccc3n4C)sc2c1	i
CCCCN1CC(C(=O)NC2CCCC2)CC1=O (stereo not given)	i
CC(C)CN(CCNC(=O)c1cc(-c2cccnc2)nc2ccccc12)CC(C)C	i
CSc1ccccc1Nc1ncnc2c1cnn2-c1cccc(C)c1	i
O=c1c2ccccc2nc(/C=C/c2ccccc2)n1Cc1ccccc1	i
SMILES	ST2 IL33 inh
Cc1ccc2nc(-c3ccc(C)o3)c(Nc3ccc4c(c3)OCCO4)n2c1	i
CC(=O)c1ccc(NC(=O)c2cccc(Cl)c2)cc1	i
Cc1ccc(O)c(CCc2ccc(O)c(S(=O)(=O)O)c2)n1	i
Cc1cccc(CSC2=NCCN2C(=O)c2ccc(S(=O)(=O)N3CCOCC3)cc2)c1	i
CCc1[nH]c2c(CNC(=O)Cc3c(C)nc(N)nc3C)cc(C)cc2c1C	i
CCOc1ccc(N=C/C(=C/Nc2ccc(OCC)cc2)c2ccccc2)cc1	36%*
CCOC(=O)c1cnc2c(ccc3ccccc32)c1Nc1cccc(C(=O)OC)c1	i
NCCc1cccc(-c2cc(NCc3ccccn3)nc3[nH]ccc23)c1	35%*
COc1ccc(N2CC(NC(=O)c3ccco3)CC2=O)cc1 (stereo not given)	i
CN(C)c1ccc(/C=C2\c3cc([N+](=O)[O-])ccc3-c3c2cc([N+](=O)[O-])cc3[N+](=O)[O-])cc1	i
CCn1cc(CN(C)C2CCCN(CCc3ccccc3)C2)c(C)n1 (stereo not given)	i
Cc1ccccc1-n1cc(Cn2ccnc2-c2ccccc2C(=O)O)cn1	i
COc1ccc(-c2cc(C[C@H]3CNCC[C@H]3CC(=O)N3CCN(c4ccccc4)CC3)no2)cc1	i
O=C(Nc1ncc(S(=O)(=O)c2ccc([N+](=O)[O-])cc2)s1)c1ccccc1Br	i
CCOc1cc(C=NCCN2Cc3ccccc3C2=O)ccc1O	i
CCc1ccc(NC(=O)c2noc3c2CC(C(C)(C)C)CC3)cc1 (stereo not given)	53%*
O=C(CCCCCN1C(=O)c2ccccc2C1=O)Nc1cccc(C(F)(F)F)c1	i
COc1ccc(-c2csc(/C(C#N)=C/c3ccccc3Cl)n2)cc1	42%*
O=C(Nc1ccccn1)c1ccc2c(c1)C(=O)N(c1cccc([N+](=O)[O-])c1)C2=O	30%*
O=C(Nc1ccccc1)N1Cc2[nH]cnc2C[C@H]1c1nc(-c2ccc3ccccc3c2)no1	38%*
CC(=O)Nc1ccc(NC(=O)CC(c2ccccc2)c2ccccc2)cc1	i
Cc1ccc(S(=O)(=O)N2CCCCC2)cc1C(=O)NC1CCCCC1	i
CCCCC(CC)CNC(=O)c1ccc(Cn2c(=O)[nH]c3ccsc3c2=O)cc1 (stereo not given)	i
CCOc1ccc2nc(NC(=O)c3ccc(OCC)c(Br)c3)sc2c1	i
Cc1cc(N2CCNC(C)C2)nc(-c2ccccc2)n1 (stereo not given)	i
SMILES	ST2 IL33 inh
O=C(CN1C(=O)/C(=C/c2ccccc2F)Sc2ccccc21)NCc1ccccc1Cl	i
COc1cc2c(cc1C1CC(=O)Nc3c1c(-c1cccnc1)nn3C)CCC2 (stereo not given)	i
CC1=CC(=NS(=O)(=O)c2cccc([N+](=O)[O-])c2)C=CC1=O	i
Oc1cccc(Oc2cccc(Oc3ccccc3)c2)c1	i
CC1(C)CC(NC2CC(C)(C)NC(C)(C)C2)CC(C)(C)N1	i
CCN1C(=O)N(CCN(C)C)C(=O)C12CCN(Cc1ccc(SC)cc1)CC2	51%*
O=C(N[C@H]1CCN2C(=O)c3cc(-c4ccccc4F)ccc3NC(=O)[C@@H]2C1)c1ccco1	60%*
COc1ccc(-n2c(=O)[nH]cc(C(=O)Nc3ccc(F)cc3F)c2=O)cc1	i
O=S(=O)(Nc1cccc(F)c1)c1ccc(-c2ccccc2)cc1	i
COc1cc(/C=C2/C(=O)NN(c3ccc(Cl)cc3)C2=O)cc([N+](=O)[O-])c1O	i
CCOc1ccc(C2C(C(=O)OC(C)C)=C(C)NC3=C2C(=O)C(C(=O)OC)C(C)C3)cc1OC (stereo not given)	i
COc1cc([N+](=O)[O-])ccc1NC(=O)c1cc(I)ccc1Cl	i
